Screening results deposited in PubChem BioAssay by National Center for Advancing Translational Sciences (NCATS).
The list is not random: actives were taken first. Their share in the collection is about 12%.
MARV entry inh – Marburg virus entry inhibition. AID 540276. Marburg virus pseudotyped entry inhibition, cell reporter. Potency, µM (titrated, usually from 37.8 µM), inactives show at the top dose activity change, negative = inhibition, actives largely listed as inhibitors. actives 1.8% (n = 300,000); calls by dose curve; tested in HEK293 cells; note: potency is the fitted concentration of half-maximal effect; % is set by controls: 0 for no effect and ±100 for the full control effect
Lassa entry inh – Lassa virus entry inhibition | Potency, µM (titrated, usually from 37.9 µM), inactives show at the top dose activity change, negative = inhibition, actives largely listed as inhibitors | Lassa virus pseudotype entry inhibition, cell reporter | actives 1.2% (n = 300,000); calls by dose curve; tested in HEK293 cells; note: potency is the fitted concentration of half-maximal effect; % is set by controls: 0 for no effect and ±100 for the full control effect; nearly all actives have a fitted effect of over 50% in size
Shiga inhibitor – blocks Shiga toxin action in Vero cells. Vero cells, Shiga toxin protein synthesis inhibition reporter. inhibition, % at 38.7 µM. actives 9.2% (n = 290,000); in the data active = inhibition mostly above about 28%, no sharp cut-off; inactive = mostly below about 43%; note: 0% is about no effect
Cycloheximide cs – counter-screen hit for Shiga toxin inhibitors, cycloheximide. cell reporter, cycloheximide protein synthesis inhibition counterscreen. max response, %. actives 12% (n = 300,000). AID 2314; in the data active = max response mostly above about 13%, no sharp cut-off; inactive = mostly below about 14%; note: read at 38.3 µM for the half of the compounds with a filed dose; 0% is about no effect
Active calls of the source: *; ? = inconclusive; · = no result shown; + = active, no number; [ ] = remark or other dose.

SMILES | MARV entry inh | Lassa entry inh | Shiga inhibitor | Cycloheximide cs
COc1cc2c(cc1NC(=O)COC(=O)C(CCSC)NC(=O)c1ccccc1Cl)oc1ccccc12 (stereo not given) | -7% | 4% | + | 15
C/C(=N\NC(=O)c1cc(C(C)C)[nH]n1)c1ccncc1 | ? | 0% | 49* | 32
CCn1ncc(CN2CCC(Oc3cc(C(=O)NC4CC4)ccc3OC)CC2)c1C | -3% | -2% | -8 | -2
CCOc1ccc(C(=O)OCC(=O)Nc2cccc(S(=O)(=O)N3CCCC3)c2)cc1 | -20% | ? | · | ·
COC(=O)c1cccc(S(=O)(=O)N2CCC(NC(=O)Nc3cccc(F)c3)CC2)c1 | 4% | -3% | 3 | -6
Cc1cc(OCc2cc(C(=O)NCCN3CCCCC3CO)no2)cc(C)c1Cl (stereo not given) | ? | ? | -15 | -8
COc1ccc(C(=O)Nc2ccc(NC(=O)c3ccccc3F)cn2)cc1 | 4%[46.1 µM] | 6% | 22 | 0
COC(=O)Cc1csc(Nc2ccccc2)n1 | 0% | ? | 97* | 31*
O=C(NCCSc1c(-c2ccc(Cl)cc2)[nH]c2ccccc12)c1ccc(S(=O)(=O)N2CCOCC2)cc1 | -28%[46.1 µM] | ? | · | ·
O=C(Nc1ccccc1)Nc1ccncc1 | -1%[46.1 µM] | ? | 57* | 15
O=C(N/N=C/c1ccc(F)cc1)c1ccc(OCc2ccccc2)cc1 | · | · | 17 | -2
N=C1/C(=C/c2ccc(OCc3ccccc3)cc2)C(=O)N=C2SC(CC(=O)N3CCOCC3)=NN12 | ? | -9%[46.1 µM] | 32 | 15*
Cc1cc2nsnc2c(S(=O)(=O)N2CCN(C)CC2)c1C | 2%[46.1 µM] | -16%[46.1 µM] | -7 | -4
CC1CCN(Cc2c(C(=O)N/N=C/c3ccccc3O)nnn2-c2nonc2N)CC1 | 3.2µM* | ? | -17 | -2
O=C(CN1C(=O)NC2(CCCC2)C1=O)Nc1nc2ccccc2[nH]1 | ? | 3% | · | ·
CCc1cccc(NC(=O)CCCn2nc(C)c3c(C)n(-c4ccccc4)nc3c2=O)c1 | · | · | -3 | -3
O=C(Nc1nc2c(s1)CN(Cc1ccccc1)CC2)C1CCCC1 | -6% | 2% | 28 | 23*
COc1cccc(C(=O)/C=C/Nc2ccc(S(=O)(=O)Nc3onc(C)c3C)cc2)c1 | ? | 18% | 63* | 44*
Fc1cc(Br)ccc1Nc1nc2ccccc2n2nnnc12 | · | · | 42* | 27*
CCCn1nc(NC(=O)c2ccco2)c2cc3ccccc3nc21 | ? | ? | 19 | 3
CCC(=O)N1CCc2nc(-c3ccccc3)sc2C1 | · | · | 69* | 25*
O=C(NCc1cccnc1)c1cccc(S(=O)(=O)N2CCCC2)c1 | 17%[46.1 µM] | 6% | -19 | 52*
CO/C1=C\C(C)=C\[C@@H](C)[C@@H](O)[C@@H](C)C/C(C)=C/C=C/[C@H](OC)[C@@H]([C@@H](C)[C@@H](O)[C@H](C)[C@@]2(O)C[C@@H](O)[C@H](C)C(C(C)C)O2)OC1=O (stereo not given in full) | · | · | -1 | 7
CCOC(=O)C1CCN(C(=O)COC(=O)c2cccc(F)c2)CC1 | · | · | 72* | 22*
CN1CCN(C(=O)c2ccc(-c3ccccc3)cc2)CC1 | 16% | 18% | 26 | 9
SMILES | MARV entry inh | Lassa entry inh | Shiga inhibitor | Cycloheximide cs
COc1ccccc1CNc1ncc(-c2ccccc2)n1C | · | · | 40* | 21*
COc1cccc(CN(C)C(=O)Cc2ccc(OC)c(S(=O)(=O)N3CCOCC3)c2)c1 | -11%[46.1 µM] | -23% | · | ·
O=C(NC(C(=O)c1ccccc1)N1CCCCC1)c1ccccc1 (stereo not given) | 8% | -18% | 72* | 33*
C=CCOc1cc(OC)c(OC)c(OC)c1 | 18%[46.1 µM] | 1%[46.1 µM] | -2 | -1
COc1ccccc1OCc1nc(-c2ccc([N+](=O)[O-])cc2)no1 | 23% | 7% | 39* | 24*
CCOc1ccc(NC(=O)CCC(=O)N/N=C/c2ccc3c(c2)OCO3)cc1 | -22% | 5% | 28 | 23*
Cc1ccc(NC(=O)CSCc2ccco2)cc1 | 12%[46.1 µM] | -24%[46.1 µM] | 105* | 23*
COc1cc2c(cc1NC(=O)c1ccc3c(c1)OCO3)oc1ccccc12 | ? | ? | 92* | 41*
Cc1ccccc1CNS(=O)(=O)c1csc(C(N)=O)c1 | · | 13%[46.1 µM] | -3 | 6
CCOC(=O)CC1N=NN=N1 | 19%[46.1 µM] | · | · | ·
COc1ccc(-c2cc(-c3c(O)c(OC)c4occc4c3OC)[nH]n2)cc1OC | -19% | -34% | 25 | 23*
COc1cccc(/C=C2\Oc3cc(OCC(=O)N4CCCCC4)ccc3C2=O)c1OC | 4%[46.1 µM] | ? | 45* | 15
NS(=O)(=O)c1ccc2nc(NC(=O)Nc3ccccc3F)sc2c1 | ? | ? | 105* | 50*
CC1(C(=O)NC2CCCCCCC2)CC1(Cl)Cl (stereo not given) | -2% | 5% | -12 | -1
Cc1ccc(C(=O)CSc2ncn[nH]2)cc1 | 16% | ? | 52 | 20*
CC(=O)c1ccc(NC(=O)c2cccc(NC(=O)c3ccccc3)c2)cc1 | ? | ? | · | 23*
CCN(CC)c1ccc(NC(=O)c2cccnc2)cc1 | 0%[46.1 µM] | 6% | 61* | 39*
COc1cccc(CNCc2c(C(=O)O)c(C)n(Cc3ccc(F)cc3Cl)c2C)c1OC | -13%[46.1 µM] | -15%[46.1 µM] | · | ·
Cc1nn(Cc2ccccc2)c(C)c1C(=O)NCC(c1cccs1)N1CCOCC1 (stereo not given) | 24% | -2% | · | ·
COc1ccc(OC2CCN(S(=O)(=O)c3ccc(OC)cc3)CC2)cc1 | -29%[46.1 µM] | ? | 14 | 3
Nc1nonc1C(=O)NCCNS(=O)(=O)c1ccc(Br)cc1 | 5% | 15% | -7 | -2
C=CCOC(=O)N[C@H](c1cccc(OC)c1)[C@H](C)C=CCC(=O)OC | 15%[14.2 µM] | ? | · | ·
O=C/C(=C\Nc1ccc(Br)cc1)c1nc2ccccc2o1 | 17%[14.2 µM] | -11% | 4 | -4
CCCCCC(=O)Nc1nc2ccccc2[nH]1 | ? | -16% | 62* | 32*
Cc1cc(C(=O)N/N=C\c2cc(C(C)(C)C)ccc2O)n[nH]1 | · | · | 41* | 47*
SMILES | MARV entry inh | Lassa entry inh | Shiga inhibitor | Cycloheximide cs
COc1ccccc1CNC(=O)C1CCN(c2nc3ccc(Cl)cc3[nH]2)CC1 | · | 4%[46.1 µM] | · | ·
O=C(NNC1=C(C(=O)C(F)(F)F)CCC1)c1ccccc1Cl | 9% | 8% | 22 | 9
COc1ccc(NC(=O)COc2ccccc2)c(OC)c1 | 10%[46.1 µM] | 29% | 51* | 34*
CCCC(=O)Nc1ccc2c(c1)nc1n2CCN(C2CCCCC2)C1 | 2%[46.1 µM] | 3% | 4 | 2
S=C(Nc1ccccc1Cl)N(CCN1CCCCC1)Cc1ccco1 | -25% | -1% | -10 | -3
COc1ccc(/C=C/C(=O)NC2CC3CCC2C3)cc1 (stereo not given) | · | · | · | 27*
CCN1CCN(c2ccc(NC(=O)c3ccc4c(c3)OCO4)cc2)CC1 | ? | 19% | 56* | 29*
CCOC(=O)c1c(NC(=O)c2ccccc2Br)sc2c1CCc1ccccc1-2 | ? | -28% | -8 | 13
COc1ccc(-c2nnc(SCC(=O)Nc3ccc(C)c(C)c3)s2)cc1 | · | -17%[46.1 µM] | · | ·
O=c1c2ccccc2nc(SCc2ccccc2F)n1C1CCCC1 | -6% | 26% | -1 | -3
CCCCC1CCC(C(=O)N2CC(=O)Nc3ccc(F)cc3C2c2ccc(F)cc2)CC1 (stereo not given) | -22%[46.1 µM] | ? | · | ·
O=C1NC(=O)c2cc(Nc3ccccc3)c(Nc3ccccc3)cc21 | 23µM* | ? | -11 | -6
Cc1cccc(C)c1NC(=O)C(C)Sc1n[nH]c(-c2ccncc2)n1 (stereo not given) | 15% | 13% | -13 | -5
COc1ccc(-c2csc(NC(C)=O)n2)cc1OC | ? | -8% | 20 | 21*
